High-throughput results as filed in PubChem BioAssay.
DAT uptake mod: modulates human dopamine transporter uptake under cocaine. Q01959. LLC-PK1 hDAT cells, [14C]-dopamine uptake with cocaine IC80; actives deviate in either direction. B-score at 10 µM. 110,000 tested, 1.3% active. AID 449768;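 active = Z score or B-score, a plate-position-corrected score, falls beyond the plate's 99.7% confidence bounds, in either direction; inactive = both scores lie inside the 99.7% bounds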;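 also: scored against the spread of the other compound wells on the same plate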
D1 mod: allosteric modulators of human D1 dopamine receptor | P21728 | HEK293 D1, CRE-luciferase, dopamine EC30 potentiation; actives deviate in either direction | B-score at 10 µM | 58,000 tested, 5.9% active;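 active = luminescence count or its row- and column-corrected plate score outside the 99.7% band of the plate's sample wells, on either side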
Target sequence (P21728 whole entry, looked up): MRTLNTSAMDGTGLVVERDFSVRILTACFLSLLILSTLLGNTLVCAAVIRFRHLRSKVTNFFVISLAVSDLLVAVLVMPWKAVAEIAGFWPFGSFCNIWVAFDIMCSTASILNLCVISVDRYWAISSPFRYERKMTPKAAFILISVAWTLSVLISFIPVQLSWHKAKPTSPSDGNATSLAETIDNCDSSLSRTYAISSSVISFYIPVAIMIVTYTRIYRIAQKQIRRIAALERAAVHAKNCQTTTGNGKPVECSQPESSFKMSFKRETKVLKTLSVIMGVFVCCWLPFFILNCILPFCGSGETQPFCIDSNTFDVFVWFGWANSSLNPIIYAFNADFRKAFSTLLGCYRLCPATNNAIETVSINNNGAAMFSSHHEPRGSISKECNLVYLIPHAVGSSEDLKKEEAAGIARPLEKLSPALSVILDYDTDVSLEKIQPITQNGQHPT
BAP1 block: human BAP1 deubiquitinase inhibition; Q92560; calls only at 20 µM; AID 436; 72,000 tested, 0.48% active; recombinant BAP1, Ub-AMC hydrolysis fluorescence kinetic; stronger effect = lower value;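 active = activity remaining at or below 50% of control, provided the compound also passes the data quality filters; inactive = the rest, including low values that fail the filters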;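 also: 100% = DMSO wells rate and 0% = substrate alone blank rate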
* hit, by the source's call; i = inactive; . = no result given. This is one part of a sample in which hits are shown more often than they occur.

SMILES	DAT uptake mod	D1 mod	BAP1 block
COc1ccc(C2NC(=S)NC(C)=C2C(=O)Nc2ccc(Cl)cc2)cc1OC (stereo not drawn)	.	.	i
O=[N+]([O-])c1cccc2c1nnn2C(CO)OCCO (stereo not drawn)	.	.	i
COCCn1c(SCc2nnc(-c3ccccc3)o2)nc2sc3c(c2c1=O)CCC3	0.79	-5*	i
Cc1ccc2cccc(S(=O)(=O)Nc3ccc4c(c3)OCO4)c2n1	0.47	-0.014	i
COc1ccccc1N1CCN(C(=O)CSc2nc(-c3ccccc3)cc(=O)[nH]2)CC1	-0.28	-0.48	i
CCSc1nnc2c(n1)OC(c1cccc([N+](=O)[O-])c1)Nc1ccccc1-2 (stereo not drawn)	.	.	i
O=C1c2ccccc2-c2ncnc3cccc1c23	.	13*	i
COc1cccc(-c2cc(C(F)(F)F)nc(-n3cncn3)n2)c1	3.3*	2.5	i
O=c1oc2ccccc2cc1-c1nnc(Nc2ccc(Br)cc2)s1	.	.	i
CCN=c1scc(-c2ccc3c(c2)NC(=O)CO3)n1N=C1CCCC1	5.5*	-1.4	i
O=C1Sc2cccc3cccc1c23	.	.	i
CCOC(=O)c1c(NC(=O)COc2cc(C)ccc2C(C)(C)C)sc2c1CCCC2	.	.	i
O=C(Nc1nncs1)c1ccccc1I	.	.	i
Nc1cc(=O)nc(SCC(=O)NCc2ccccc2)n1CCc1ccccc1	-5.1*	.	.
CCc1cc2c(=O)c(-c3ccc(OC(C)C)cc3)coc2cc1OC(C)=O	.	.	i
COc1ccc(-c2cn3c(C)c(C(=O)N4CCCc5ccccc54)sc3n2)cc1	1.9	0.014	i
CC(C)Nc1ncnc2c1cnn2-c1ccc(Cl)cc1	0.38	-6.1*	i
CCC1(C)Cc2ccccc2-c2nc(NCCO)[nH]c(=O)c21 (stereo not drawn)	-2.9*	.	.
C=CCSc1nnc(-c2ccc(Cl)cc2Cl)o1	.	-1.4	i
COc1cccc2cc(-c3nc4ccccc4[nH]3)c(=Nc3cccc(C)c3)oc12	.	.	i
COc1cccc(N2CCN(Cc3nc4ccccc4c(=O)[nH]3)CC2)c1	2.2*	-0.016	i
Cc1ccc(Cn2c(C(CO)Nc3nc(-c4ccc(F)cc4)cs3)nc3ccccc32)cc1 (stereo not drawn)	1.6	.	.
COc1ccc(C2CC(=O)C3=C(C2)Nc2ccccc2NC3c2ccccc2OCc2ccccc2)cc1 (stereo not drawn)	.	.	i
Cc1ccc(C(=O)Nc2cccc(C(=O)O)c2)cc1S(=O)(=O)Nc1ccc(Br)cc1	.	.	i
Cc1ccc(N2C(=O)C3C4c5ccccc5C(C(=O)O)(c5ccccc54)C3C2=O)cc1Cl (stereo not drawn)	.	.	i
SMILES	DAT uptake mod	D1 mod	BAP1 block
CCN1C(=O)NC(c2ccc(Cl)cc2)C(C(=O)OCCc2ccccc2)=C1C (stereo not drawn)	.	.	i
O=C(NCc1cccnc1)C(=O)NCC1OCCN1S(=O)(=O)c1ccc(Cl)cc1 (stereo not drawn)	0.79	.	.
CCOC(=O)c1ccc(N2C(=O)c3n[nH]c(C)c3C2c2ccc(OC)c(OC)c2)cc1 (stereo not drawn)	0.88	-2.3*	i
O=C(CN(C(=O)CCC(=O)Nc1nccs1)c1ccc(F)cc1)NCc1ccco1	-2.8*	0.3	i
CC(NC(=O)c1cccs1)C(c1cccs1)N1CCN(Cc2ccccc2)CC1 (stereo not drawn)	-0.12	-2.1*	i
Cc1c(N2C(=O)c3ccc(Br)cc3C2=O)c(=O)n(-c2ccccc2)n1C	-0.2	.	.
CN1CCc2c(sc3c2C(=O)NC(c2cccc(OCc4ccccc4)c2)N3)C1 (stereo not drawn)	.	.	i
c1ccc(C2=Nn3c(nnc3-c3ccccn3)SC2)cc1	-1.2	.	i
CCCN1C(=O)c2ccccc2NC1c1ccc(OC)cc1OC (stereo not drawn)	-0.041	0.12	.
COc1cccc2cc(-c3nc(-c4cccs4)cs3)c(=O)oc12	-0.84	-2.4*	i
O=C(c1ccc(CSCc2ccccc2F)o1)N1CCN(c2ccc(N3CCOCC3)nn2)CC1	3.4*	0.32	i
O=C(c1ccc(CN2CCOCC2)cc1)N1CCC(Cc2ccccc2)CC1	2.1	-3.3*	.
O=c1[nH]c(-c2ccccn2)nc2ccccc12	1.1	0.47	i
COc1nc(-c2ccncc2)nc2ccccc12	0.2	.	.
COc1ccc(NC(=O)c2cnn3c(C(F)(F)F)cc(-c4ccc(OC)c(OC)c4)nc23)c(OC)c1	.	.	i
Cc1ccc(-c2csc(NC(CO)c3nc4ccccc4n3CCOCCO)n2)cc1 (stereo not drawn)	2.8*	.	.
COc1ccc(-c2nc3cc(NC(=O)c4ccc5c(c4)OCO5)ccc3o2)cc1	-9*	0.39	.
CC(C)(C)C1CCC(OCC(O)CN2CCC(CN3C(=O)c4cccc5cccc(c45)C3=O)CC2)CC1 (stereo not drawn)	.	.	i
COC(=O)C1=C(C)Nc2nc(-c3ccccc3)nn2C1c1ccc(C)o1 (stereo not drawn)	0.67	-7.3*	i
Cc1ccc(C2NC(=O)c3c(sc4c3CCN(C)C4)N2)c(O)c1 (stereo not drawn)	.	.	i
O=C1CSC(c2ccc(OC(F)F)cc2)N1c1ccc(Br)cc1 (stereo not drawn)	.	.	i
Cc1cc(=O)oc2cc(OC(=O)c3ccccc3)ccc12	-0.22	.	.
COc1ccc(-c2noc(CCCc3ccccc3)n2)cc1OC	1.1	2.5	i
c1cncc(-c2nc(-c3cccs3)cs2)c1	-0.42	.	.
CCOc1cc(NC(=O)c2ccco2)c(OCC)cc1NC(=O)c1cc(OC)c(OC)c(OC)c1	0.011	-5*	i
Cc1ccc(N2C(=O)C(Cl)=C(Nc3ccccc3F)C2=O)c(C)c1	.	.	i
